Unmarked numbers belong to inactive results. Where a call stands in place of a potency, no number is given. For some assays here: Potency and affinity values are given separately. Calls of active or inactive are those of the source. Unless noted, how the calls were made is not given here.
Key:
[1] = antimalarial activity against Dd2 strain (AID 2302;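 active means growth inhibition above 50% at the single 2 µM test dose, taken to imply half-maximal potency below 2 µM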); conditions: P. falciparum Dd2 in RBCs, LDH growth readout, 72 h; at 2 µM; active compounds read high
[2] = human hepatoma cell viability loss – ATP luminescence, cytotoxicity control for P. falciparum antimalarial project, primary screen (AID 2303;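 active means inhibition above 50%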); conditions: HepG2 viability, 24-48 h, at 10 µM, active compounds read high
[3] = target: L-lactate dehydrogenase (Plasmodium falciparum (isolate CDC / Honduras)) (UniProt Q27743); test: PfLDH activity inhibition – cell lysate, 3D7 strain, counter-screen for P. falciparum growth inhibition project (AID 2304); conditions: P. falciparum 3D7 crude extract, LDH APAD/NBT absorbance; at 2 µM; active compounds read high
L-lactate dehydrogenase (Plasmodium falciparum (isolate CDC / Honduras)), sequence (Q27743 whole entry, looked up): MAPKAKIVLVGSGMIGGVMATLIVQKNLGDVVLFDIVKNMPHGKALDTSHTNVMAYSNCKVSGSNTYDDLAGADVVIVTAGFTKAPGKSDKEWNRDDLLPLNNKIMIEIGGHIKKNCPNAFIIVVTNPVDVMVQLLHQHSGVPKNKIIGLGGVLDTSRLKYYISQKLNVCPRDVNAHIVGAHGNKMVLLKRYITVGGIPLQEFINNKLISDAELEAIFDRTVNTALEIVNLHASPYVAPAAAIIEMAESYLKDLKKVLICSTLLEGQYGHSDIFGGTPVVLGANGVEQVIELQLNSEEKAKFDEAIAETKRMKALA

[4] = inhibition of 3D7 malaria parasite growth – strain 3D7 (AID 2306); conditions: P. falciparum 3D7 erythrocytic growth, LDH absorbance, 72 h; at 2 µM; active compounds read high
[5] = target: Calcium-dependent protein kinase 1 (Plasmodium falciparum (isolate 3D7)) (UniProt P62344); test: PfCDPK1 kinase inhibitors, biochemical, TCAMS library (AID 1159585; cut-off not given, nearly all actives have IC50 up to about 0.98 µM;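 further: inhibitors leave more ATP so luminescence rises with inhibition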); conditions: recombinant PfCDPK1, Kinase-Glo ATP depletion luminescence
Calcium-dependent protein kinase 1 (Plasmodium falciparum (isolate 3D7)), sequence (P62344 whole entry, looked up): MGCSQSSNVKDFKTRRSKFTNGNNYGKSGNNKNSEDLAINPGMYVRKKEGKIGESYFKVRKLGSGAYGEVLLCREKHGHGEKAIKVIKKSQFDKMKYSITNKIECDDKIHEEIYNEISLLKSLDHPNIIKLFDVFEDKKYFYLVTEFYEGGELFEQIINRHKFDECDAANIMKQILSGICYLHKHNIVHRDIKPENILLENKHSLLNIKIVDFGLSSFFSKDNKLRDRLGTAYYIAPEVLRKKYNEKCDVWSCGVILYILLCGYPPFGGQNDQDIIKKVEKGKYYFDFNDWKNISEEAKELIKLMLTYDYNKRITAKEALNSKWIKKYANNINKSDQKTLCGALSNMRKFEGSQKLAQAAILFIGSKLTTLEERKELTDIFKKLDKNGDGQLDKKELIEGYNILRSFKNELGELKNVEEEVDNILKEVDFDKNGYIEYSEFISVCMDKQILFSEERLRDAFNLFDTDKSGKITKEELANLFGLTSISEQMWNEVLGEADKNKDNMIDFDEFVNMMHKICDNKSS

[6] = target: Plasmodium falciparum protein kinase 6 (PK6, PF3D7_1337100) (UniProt Q8IDW1); test: PfPK6 kinase inhibitors, biochemical, TCAMS library (AID 1159586); conditions: recombinant PfPK6, Kinase-Glo ATP depletion luminescence
Plasmodium falciparum protein kinase 6 (PK6, PF3D7_1337100), sequence (Q8IDW1 1-305): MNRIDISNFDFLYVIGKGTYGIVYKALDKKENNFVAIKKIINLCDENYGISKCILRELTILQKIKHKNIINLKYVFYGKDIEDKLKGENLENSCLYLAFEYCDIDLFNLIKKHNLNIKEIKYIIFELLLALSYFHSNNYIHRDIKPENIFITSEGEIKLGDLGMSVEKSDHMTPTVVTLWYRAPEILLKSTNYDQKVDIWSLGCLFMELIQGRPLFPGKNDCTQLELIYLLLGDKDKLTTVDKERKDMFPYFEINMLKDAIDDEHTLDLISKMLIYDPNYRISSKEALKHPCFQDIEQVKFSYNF

[7] = target: Protein kinase 7 (PK7), Plasmodium falciparum 3D7 (PF3D7_0213400) (UniProt Q7YTF7); test: inhibition of Plasmodium PK7 catalytic activity – biochemical, TCAMS antimalarial set, Kinase-Glo luminescence (AID 1159587); conditions: recombinant PfPK7, Kinase-Glo ATP depletion luminescence
Protein kinase 7 (PK7), Plasmodium falciparum 3D7 (PF3D7_0213400), sequence (Q7YTF7 1-343): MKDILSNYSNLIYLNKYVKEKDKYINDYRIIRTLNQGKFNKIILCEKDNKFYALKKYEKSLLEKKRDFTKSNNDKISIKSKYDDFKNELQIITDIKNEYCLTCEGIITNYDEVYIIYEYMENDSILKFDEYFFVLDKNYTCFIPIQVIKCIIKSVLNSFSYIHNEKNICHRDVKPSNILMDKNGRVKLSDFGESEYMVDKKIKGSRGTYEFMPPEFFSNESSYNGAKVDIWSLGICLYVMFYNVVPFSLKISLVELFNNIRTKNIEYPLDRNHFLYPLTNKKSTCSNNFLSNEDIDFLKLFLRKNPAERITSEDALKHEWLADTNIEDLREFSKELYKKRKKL

[8] = target: Calcium-dependent protein kinase 4 (Plasmodium falciparum (isolate 3D7)) (UniProt Q8IBS5); test: PfCDPK4 kinase inhibitors, biochemical, TCAMS library (AID 1159588; cut-off not given, nearly all actives have IC50 up to about 0.91 µM); conditions: recombinant PfCDPK4, Kinase-Glo ATP depletion luminescence
Calcium-dependent protein kinase 4 (Plasmodium falciparum (isolate 3D7)), sequence (Q8IBS5 whole entry, looked up): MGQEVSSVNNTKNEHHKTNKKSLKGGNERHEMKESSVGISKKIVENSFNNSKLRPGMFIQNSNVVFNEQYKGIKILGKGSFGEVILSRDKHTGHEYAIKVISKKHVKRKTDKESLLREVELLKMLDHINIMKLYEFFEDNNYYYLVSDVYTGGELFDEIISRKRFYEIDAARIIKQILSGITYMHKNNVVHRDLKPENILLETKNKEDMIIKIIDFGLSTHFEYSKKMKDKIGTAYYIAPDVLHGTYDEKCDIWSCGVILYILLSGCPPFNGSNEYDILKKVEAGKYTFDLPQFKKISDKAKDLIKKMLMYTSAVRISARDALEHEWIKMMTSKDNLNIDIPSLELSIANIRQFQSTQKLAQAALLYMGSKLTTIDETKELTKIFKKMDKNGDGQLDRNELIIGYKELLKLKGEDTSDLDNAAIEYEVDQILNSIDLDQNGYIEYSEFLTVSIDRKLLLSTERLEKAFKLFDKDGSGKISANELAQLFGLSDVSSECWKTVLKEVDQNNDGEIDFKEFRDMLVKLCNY

SMILES | growth inhibition [1] | inhibition [2] | inhibition [3] [%] | growth inhibition [4] | outcome [5] | outcome [6] | outcome [7] | outcome [8]
CCN(CCCN1CCCCC1)c1nccc(Nc2ccc(Cl)cc2)n1 | 63% (active) | 19% | -1 | 89% (active) | inactive | inactive | inactive | inactive
COc1cccc(-c2nc3c(N4CCN(c5ccncc5)CC4)cccc3n2CC2CCCCCN2)n1 (stereo not given) | 31% | 12% | 3 | 91% (active) | inactive | inactive | inactive | inactive
COc1ccc2c(c1)CCCC2NCCCCNC(=O)c1ccc(NC(=O)c2ccc(Cl)cc2)cc1 (stereo not given) | 49% | 27% | -7 | 100% (active) | inactive | inactive | inactive | inactive
C=CCOC(=O)N1CCC(CNCc2ccc(-c3cccc(-c4nc5ccccc5[nH]4)c3)cc2)C1 (stereo not given) | 50% (active) | 39% | 2 | 100% (active) | inactive | inactive | inactive | inactive
Cc1nc2ccccn2c1C1(O)C(=O)Nc2c(Cl)cc(Cl)cc21 (stereo not given) | 62% (active) | -11% | -3 | 95% (active) | inactive | inactive | inactive | inactive
Cc1ccc(NC(=O)NC2CCN(c3ccnc4cc(Cl)ccc34)C2)cc1 (stereo not given) | 96% (active) | 19% | 5 | 101% (active) | inactive | inactive | inactive | inactive
Cc1cc(N(CCO)CCCN2CCCCC2)nc(Nc2ccc(Cl)cc2)n1 | 18% | 12% | -9 | 100% (active) | inactive | inactive | inactive | inactive
CNCc1ccc2nc(-c3coc(Cc4cc(Cl)ccc4OCC(C)C)n3)[nH]c2c1 | 95% (active) | 34% | 2 | 101% (active) | inactive | inactive | inactive | inactive
CCC(NCc1ccc(-c2cncc(C(=O)NCC(C)C)c2)cc1)c1ccccc1 (stereo not given) | 8% | 14% | 2 | 86% (active) | inactive | inactive | inactive | inactive
COc1ccc(O)c(Cc2cnc3nc(N)[nH]c(=O)c3c2C)c1 | 6% | 30% | -5 | 96% (active) | inactive | inactive | inactive | inactive
COc1ccc(S(=O)(=O)Nc2ccc(C(=O)NCc3ccccc3C(F)(F)F)cc2)cc1N1CCN(CC2CC2)CC1 | 5% | 27% | -3 | 92% (active) | inactive | inactive | inactive | inactive
O=C(C=Cc1ccc(F)cc1)NC1CCC(CCN2CCc3ccc(-c4cnccn4)cc3CC2)CC1 (stereo not given) | 65% (active) | 32% | 1 | 99% (active) | inactive | inactive | inactive | inactive
CCN(CC)CCCC(C)Nc1c(-c2ccc(C)cc2)cnc2ccccc12 (stereo not given) | 65% (active) | 8% | 1 | 85% (active) | inactive | inactive | inactive | inactive
COc1ccc(OC)c(-c2ccc(O)c(CNCC(C)c3ccccc3)c2)c1 (stereo not given) | 96% (active) | 26% | -2 | 98% (active) | inactive | inactive | inactive | inactive
Cc1cccc(OCCCCON2C(N)=NC(N)=NC2(C)C)c1C | 95% (active) | 65% (active) | -3 | 97% (active) | inactive | inactive | inactive | inactive
Cc1cccc(OCC(=O)Nc2cccc(NC(=O)COc3cccc(C)c3)n2)c1 | 30% | -3% | 0 | 98% (active) | inactive | inactive | inactive | inactive
COc1ccc(-c2ccc(CNCc3ccc(F)cc3)cc2)cc1S(=O)(=O)NCCN1CCCC1 | 33% | 24% | 3 | 98% (active) | inactive | inactive | inactive | inactive
Cc1[nH]c(C)c(-c2ccc(OCc3ccc(OC(F)(F)F)cc3)nc2)c(=O)c1Br | 97% (active) | 10% | 7 | 98% (active) | inactive | inactive | inactive | inactive
Cc1cc(NC2CCN(CC3CCCCC3)CC2)nc(Nc2ccccc2Cl)n1 | 31% | 28% | 4 | 100% (active) | inactive | inactive | inactive | inactive
O=C(NCCN1CCCC1)c1cc(-c2ccc(Cl)c(O)c2)c(-c2ccncc2)o1 | -5% | -23% | 0 | 92% (active) | inactive | inactive | inactive | inactive

SMILES | growth inhibition [1] | inhibition [2] | inhibition [3] [%] | growth inhibition [4] | outcome [5] | outcome [6] | outcome [7] | outcome [8]
COc1cc2nc(N3CCC(CNC(=O)c4ccc(-c5ccccc5)cc4)CC3)nc(N)c2cc1OC | 92% (active) | 11% | -1 | 93% (active) | inactive | inactive | inactive | inactive
COc1ccc(CNCc2ccccc2)cc1-c1cccc(S(=O)(=O)NCCN2CCCC2)c1 | 36% | 37% | -8 | 98% (active) | inactive | inactive | inactive | inactive
Clc1ccc2nnc(-c3c(Cl)cccc3Cl)n2n1 | 60% (active) | 29% | -3 | 96% (active) | inactive | inactive | inactive | inactive
Cc1ccc2sc(N3CCN(C(=O)c4ccc([N+](=O)[O-])o4)CC3)nc2c1C | 86% (active) | -7% | 5 | 90% (active) | inactive | inactive | inactive | inactive
COc1ccc(Cl)cc1NC(=O)C(C)N1CCN(S(=O)(=O)c2ccccc2F)CC1 (stereo not given) | 66% (active) | 5% | 4 | 93% (active) | inactive | inactive | inactive | inactive
CCOc1cc(C(=O)N[C@@H](Cc2ccccc2)[C@H](O)CNCc2cc(OC)cc(OC)c2)cc(N2CCCS2(=O)=O)c1 | 66% (active) | -5% | 0 | 94% (active) | inactive | inactive | inactive | inactive
N#Cc1ccc2c(c1)CCN(CCC1CCC(NC(=O)c3cc4cccc(Cl)c4[nH]3)CC1)CC2 (stereo not given) | 78% (active) | 34% | 0 | 99% (active) | inactive | inactive | inactive | inactive
FC(F)(F)c1ccc2nc(-c3cccc(-c4cccc(CN5CCN(c6ccncc6)CC5)c4)c3)[nH]c2c1 | 99% (active) | 93% (active) | 3 | 100% (active) | inactive | inactive | inactive | inactive
COc1cc(C=CC(=O)N2CCC(CCN3CCC(c4c[nH]c5ccccc45)CC3)CC2)cc(OC)c1 | 23% | 39% | -5 | 92% (active) | inactive | inactive | inactive | inactive
Cc1cccc2[nH]c(-c3ccc(-c4ccc(CNCc5cnn(-c6ccccc6)n5)cc4)s3)nc12 | 48% | 16% | -3 | 97% (active) | inactive | inactive | inactive | inactive
COc1ccc2ccc(F)c(CC(=O)N3CCOC(CNCc4cccc(-c5ccc(F)cc5)n4)C3)c2n1 (stereo not given) | 1% | 5% | 6 | 92% (active) | inactive | inactive | inactive | inactive
COc1ccc(-c2cc(C(=O)N[C@@H](CC3CCCCC3)C(=O)NC3CCCc4ccccc43)ccc2O)cc1 (stereo not given in full) | 97% (active) | 7% | -1 | 98% (active) | inactive | inactive | inactive | inactive
CNC(=O)C1Cc2c([nH]c3ccc(Cl)cc23)C2(CCN(CCc3ccccc3)CC2)N1 (stereo not given) | 16% | 2% | -2 | 98% (active) | inactive | inactive | inactive | inactive
CC(Nc1nc(Nc2ccc(F)cc2)nc(SCC(N)=O)n1)c1ccccc1 (stereo not given) | 87% (active) | 14% | -2 | 90% (active) | inactive | inactive | inactive | inactive
COc1ccc2[nH]cc(C3CCN(CCC4CCN(C(=O)/C=C/c5ccc(Cl)c(Cl)c5)CC4)CC3)c2c1 | 56% (active) | 52% (active) | 3 | 101% (active) | inactive | inactive | inactive | inactive
COc1ccc(OC)c(Cc2cnc3nc(N)[nH]c(=O)c3c2C)c1 | 4% | 62% (active) | 3 | 98% (active) | inactive | inactive | inactive | inactive
CN(C)Cc1cccc(-c2cnc(N)c(-c3nc4ccc(S(C)(=O)=O)cc4[nH]3)c2)c1 | 61% (active) | 27% | -2 | 100% (active) | inactive | inactive | inactive | inactive
COc1ccc(CN(C)CCCc2ccc(NC(=O)c3cccc4c(=O)c5cccc(F)c5[nH]c34)cc2)cc1OC | 94% (active) | 100% (active) | 0 | 100% (active) | inactive | inactive | inactive | inactive
Cc1ccc(NC(=O)NC2CCN(c3ccnc4ccccc34)CC2)cc1 | 52% (active) | 21% | -6 | 97% (active) | inactive | inactive | inactive | inactive
CCOc1ccc2c(c1)N(C(=O)C=Cc1ccccc1)C(C)(C)c1ssc(=S)c1-2 | 77% (active) | 3% | -1 | 83% (active) | inactive | inactive | inactive | inactive
